Screening data as filed in PubChem.
GDH-TPI counter – GDH-TPI coupling enzyme inhibitors, primary screen, artefact control for M. tuberculosis FBA inhibitor project, biochemical, absorbance, full deck | 360,000 compounds, 1.2% hits | inhibition, % at 4.8 µM | AID 588335, 2011 | GDH-TPI coupled enzyme counterscreen, NADH absorbance; in the data active = inhibition above about 30%;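 also: 0% = DMSO wells and 100% = wells lacking the enzyme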
Mtb bLac sens – beta-lactam sensitization of Mtb H37Rv, H37Rv; AID 434955, 2010; inhibition, % at 25 µM; 330,000 compounds, 0.27% hits; M. tuberculosis H37Rv growth with meropenem, percent inhibition; call rule not given here;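 also: growth measured after seven days incubation then overnight dye step; 0% = bacteria only wells and 100% = bacteria with antibiotic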
Mtb UGM inh – M. tuberculosis UGM enzyme inhibitors, primary screen, biochemical, fluorescence polarization, single point. purified UGM, fluorescence polarization probe displacement. inhibition, % at 10 µM. 320,000 compounds, 0.06% hits. AID 504406, 2011; in the data active = inhibition above about 10%, passing the limit was not always enough; inconclusive = no clear call, values can overlap the other calls
Target sequence (P9WIQ1 whole entry, looked up): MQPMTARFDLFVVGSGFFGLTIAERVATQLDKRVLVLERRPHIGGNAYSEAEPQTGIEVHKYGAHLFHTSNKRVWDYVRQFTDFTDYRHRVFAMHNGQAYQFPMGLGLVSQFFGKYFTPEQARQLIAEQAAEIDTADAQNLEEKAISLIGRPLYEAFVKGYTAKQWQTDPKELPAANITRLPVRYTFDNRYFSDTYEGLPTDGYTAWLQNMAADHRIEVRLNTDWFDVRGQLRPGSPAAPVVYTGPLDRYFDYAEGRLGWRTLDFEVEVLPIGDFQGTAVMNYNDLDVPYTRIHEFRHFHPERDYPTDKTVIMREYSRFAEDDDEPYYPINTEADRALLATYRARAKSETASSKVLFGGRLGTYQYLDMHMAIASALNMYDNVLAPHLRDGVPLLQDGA
RecA intein inh – Mtb RecA intein splicing inhibitors, primary screen, biochemical, fluorescence, HTS. cell-free RecA intein splicing. Protein RecA (Mycobacterium tuberculosis (strain ATCC 25618 / H37Rv)), P9WHJ3. inhibition, % (test concentration not listed). 290,000 compounds, 0.75% hits; in the data active = inhibition above about 30%; inconclusive = no clear call, values can overlap the other calls;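 also: 0% = vehicle wells and 100% = reference inhibitor control wells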
Rv3671c inh – Rv3671c serine protease inhibitors, primary screen, biochemical, fluorescence polarization, M. tuberculosis H37Rv. P9WHR9. inhibition, % at 5.96 µM. 320,000 compounds, 0.048% hits; in the data active = inhibition above about 38%;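 also: extracellular domain of Rv3671c used as enzyme; 0% = enzyme with DMSO and 100% = no enzyme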
Mtb FBA inh – Mtb FBA enzyme inhibitors, primary screen, biochemical, fluorescence, strain H37Rv; Fructose-bisphosphate aldolase (Mycobacterium tuberculosis (strain ATCC 25618 / H37Rv)), …; purified M. tuberculosis FBA, fluorescence read-out; inhibition, % at 1 µM; 360,000 compounds, 2.3% hits; in the data active = inhibition above about 27%;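 also: 0% = vehicle and 100% = reference inhibitor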
* hit, by the source's call; i = inactive; ? = inconclusive; nt = no result shown; + = active, no number. Only some compounds are listed: those with a hit (about 4% of all), similar ones and a draw of the others.

SMILES | GDH-TPI counter | Mtb bLac sens | Mtb UGM inh | RecA intein inh | Rv3671c inh | Mtb FBA inh
CC1=NN(c2ccccc2)C(=O)C1N=Nc1cccc(O)c1 (stereo unspecified) | 9 | 77 | -1 | 3 | 14 | -2
Cc1ccc2nc(-c3ccc(N4C(=NC(=O)CCC(=O)O)SC5CS(=O)(=O)CC54)cc3)sc2c1 (stereo unspecified) | 11 | 0 | 0 | -2 | 4 | 66*
CSc1cccc(NC(=O)c2nnn(CC(=O)Nc3cc(C)cc(C)c3)c2N)c1 | 3 | 4 | 0 | -1 | -19 | 5
c1ccc(Nc2ccc(Nc3ccccc3)cc2)cc1 | 4 | 62 | -1 | nt | 11 | -1
Cc1cc(N2CCN(C)CC2)nc2ccc(NC(=S)NCCC(C)C)cc12 | 14 | 51 | 1 | -2 | -4 | 6
CN(C)c1ccc(C(CNC(=O)c2ccco2)N2CCCC2)cc1 (stereo unspecified) | 0 | 1 | 1 | 3 | -1 | 2
COc1ccccc1C(=O)Nc1nnc(-c2ccco2)s1 | 33* | 18 | 3 | 0 | 2 | 1
CC1=C(/C=C/C(C)=C/C=C/C(C)=C\C(=O)O)C(C)(C)CCC1 | 6 | -6 | 6 | 7 | -1 | 5
O=C(OCC(=O)N1CCOCC1)c1ccc(O)cc1 | 14 | -3 | 1 | 0 | -3 | +
COc1cccc2sc(Nc3nc4ccc(NC(C)=O)cc4s3)nc12 | 25 | 11 | 2 | -19 | -5 | 89*
NS(=O)(=O)c1ccc(N/C=C\C(=O)c2cccc3ccccc23)cc1 | 27 | 8 | -1 | -3 | -3 | 1
COc1cccc(CN(C)Cc2cc(=O)oc3cc(O)c(Cl)cc23)c1 | 9 | -4 | 1 | i | 4 | 164*
CCN(CC)CCCNC(=O)c1cc2c(-c3ccc(Cl)cc3)nn(C)c2s1 | 10 | 59 | 0 | nt | -9 | 21
O=C(Nc1ccc(F)cc1)c1nc(S(=O)(=O)Cc2ccccc2)ncc1Cl | 14 | 54 | -3 | 1 | -10 | 0
COc1ccc(CC(=O)Nc2cc(F)ccc2F)cc1S(=O)(=O)N1CCOCC1 | 11 | nt | nt | nt | nt | 3
Oc1ccc(/C=N/n2c(-c3ccccc3)n[nH]c2=S)cc1Br | 48* | 2 | 1 | -1 | nt | -1
COc1cccc(C=C2SC(=S)NC2=O)c1 | 31* | nt | nt | nt | nt | -2
CN(C)c1ccc2c(=O)cc[nH]c2c1 | nt | nt | nt | nt | nt | +
COc1ccc(C(=O)NNC(=O)COC(=O)c2sccc2C)cc1 | 3 | -3 | nt | nt | 12 | 1
COc1ccc(S(=O)(=O)N2CCC(C(=O)NN3CCCCC3)CC2)cc1 | 6 | nt | nt | nt | nt | -2
COc1ccc(/C=N/NC(=O)c2cccc([N+](=O)[O-])c2)cc1O | 32* | 0 | 1 | -2 | -7 | -2
CC(=O)c1c(C)n(CCc2ccc(Cl)cc2)c2ccc(O)cc12 | 52* | 9 | 1 | -1 | -3 | 0
COc1cccc2sc(Nc3nc(-c4ccncc4)cs3)nc12 | 38* | 35 | -1 | -3 | 2 | -1
CCOC(=O)c1ccc([N+](=O)[O-])c(CS(=O)(=O)c2ccc(Cl)cc2)c1 | -1 | 3 | 2 | 1 | -2 | 1
COc1cc(C(=O)NN=Cc2ccc(N(C)C)cc2)cc(OC)c1OC | 42* | nt | nt | nt | nt | -2
SMILES | GDH-TPI counter | Mtb bLac sens | Mtb UGM inh | RecA intein inh | Rv3671c inh | Mtb FBA inh
O=C(NCC1CC1)C1(C(F)(F)F)C/C(=C\Cc2ccccc2)CCCO1 (stereo unspecified) | 2 | 3 | 3 | 3 | 5 | -2
CCOC(CNC(=O)c1cc2c(=O)n(CC)c3ccccc3c2s1)OCC | 19 | -3 | 1 | 1 | -2 | 18
Cc1ccc(C2=N/C(=C\N3CCCCC3)C(=O)O2)cc1 | 62* | 0 | 0 | -5 | 4 | -2
O=[N+]([O-])c1ccc(Cl)c(-c2ccc(/C=N/n3cnnc3)o2)c1 | 53* | 1 | -2 | 8 | -3 | 1
COC(=O)Cc1c(C)c2ccc(OC(C)C)cc2oc1=O | 30 | 2 | -1 | 0 | -8 | +
Cc1cccc(-c2nnc(NC(=O)c3ccco3)s2)c1 | 34* | -7 | 0 | 0 | -1 | 2
O=C(Nc1ncccc1O)c1ccc(Cl)c(S(=O)(=O)N2CCCC2)c1 | 6 | nt | nt | nt | nt | -5
Cc1c2ccccc2nc2c(F)c(N(C)C)c(F)c(F)c12 | 3 | -3 | 0 | -26 | -18 | 0
COC(CN(C(=O)CCl)C(C(=O)NC1CCCCC1)c1ccc(C)cc1)OC (stereo unspecified) | 1 | -4 | 0 | 32* | -5 | 1
CCN(CC(=O)Nc1ccc(NC(C)=O)cc1)C(=O)c1ccc(Sc2nncn2C)c([N+](=O)[O-])c1 | 13 | nt | nt | nt | nt | 2
CC(O)(c1cccnc1)c1nc(-c2ccoc2)cs1 (stereo unspecified) | 0 | nt | nt | nt | nt | 0
Cc1cccn2cc(-c3ccc(S(=O)(=O)N4CCCCC4)cc3)nc12 | 8 | 0 | -1 | -1 | 5 | 135*
NC(=O)[C@H](Cc1cc2ccccc2s1)NC(=O)[C@@H]1CC2(CC(c3cccc(NC(=O)[C@@H]4CCC(=O)N4)c3)=NO2)CN1C(=O)/C=C/Sc1ccccc1 (stereo partly specified) | 6 | 88 | 1 | 8 | -96 | 0
COc1cc2c(cc1OC)C1Cc3ccc(OC)c(OC)c3C[N+]1([O-])CC2 (stereo unspecified) | 2 | -4 | 1 | -2 | -3 | -1
Cc1cc2nc3ccc(=[N+](C)C)cc-3sc2cc1N | -16 | nt | nt | 31* | nt | -3
COc1ccc(-c2nc(C#N)c(NCc3ccc(C)cc3)o2)cc1OC | 3 | 13 | 0 | 0 | 3 | 144*
CCOC(=O)c1ccc(Nc2nc(C(=O)OCC)nc3ccccc23)cc1 | 35* | 26 | -2 | 1 | -95 | 1
O=C(Nc1ccccc1)c1nnsc1S(=O)c1ccc(Cl)cc1 (stereo unspecified) | 8 | 100 | 2 | 35* | -8 | -1
Nc1ccccc1/C=C/c1ccccc1N | 27 | nt | nt | nt | nt | 146*
CCOC(=O)C1=CN(CC)S(=O)(=O)NC1c1ccc(C(F)(F)F)cc1 (stereo unspecified) | 1 | nt | nt | nt | nt | 4
CC1=C(C(=O)OC(C)C)C(c2ccc(N(C)C)cc2)C2=C(CC(C)(C)CC2=O)N1 (stereo unspecified) | 6 | -8 | -2 | -3 | 0 | -4
